From PubChem BioAssay (NCATS)
Where “and” joins values, the source holds several entries; their conditions need not be identical. Equal entries are not always repeated. Inconclusive results are not listed. Where a call stands in place of a potency, no number is given. Values without a mark were called inactive. Calls of active or inactive are those of the source. Calls follow the shape of the dose curve; as a rule, active = well fitted inhibition curve with a large enough effect; inconclusive = small, poorly fitted or top-dose-only effect; inactive = flat fitted curve, though single readings scatter.

Columns and labels:
[1] = system: NIH3T3; experiment: Cytotoxic Profiling of Annotated Libraries Using Quantitative High-Throughput Screening (AID 1296008); settings: Five cell lines viability, CellTiter-Glo ATP luminescence, 48-72 h; max response: hits give low values; also: potency is read from the fitted curve at half-maximal effect
Outline: (§1)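 Compounds were pin-transferred onto cells and incubated 48 or 72 hr at 37 degree Celsius, 95% humidity. CellTiter-Glo was added, plates sat 10 min at room temperature, then ATP-coupled luminescence was imaged as the viability read-out.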

[2] = system: CRL-7250; experiment: qHTS assay to identify novel small-molecules to repurpose for Merkel cell carcinoma treatment (AID 1296009); settings: MCC and control cell lines, CellTiter-Glo viability, 72 h; at 44.8 µM (top of the series) unless noted
Outline: (§2)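 Cells exposed to NPC (8-point) and MIPE (11-point) compound dilutions for 72 hr at 37 degree celsius; viability read by CellTiter-Glo luminescence, normalized to no-cell and DMSO in-plate controls.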

[3] = system: HACAT; experiment: as above; settings: MCC and control cell lines, CellTiter-Glo viability, 72 h; at 44.8 µM (top of the series) unless noted
Outline: as §2

[4] = system: HEK293T; experiment: as above; settings: MCC and control cell lines, CellTiter-Glo viability, 72 h; at 44.8 µM (top of the series) unless noted
Outline: as §2

[5] = system: KB-3-1; experiment: Cytotoxic Profiling of Annotated Libraries Using Quantitative High-Throughput Screening (AID 1296008); settings: Five cell lines viability, CellTiter-Glo ATP luminescence, 48-72 h; max response: hits give low values; also: potency is read from the fitted curve at half-maximal effect
Outline: as §1

[6] = system: NIH3T3; experiment: qHTS assay to identify novel small-molecules to repurpose for Merkel cell carcinoma treatment (AID 1296009); settings: MCC and control cell lines, CellTiter-Glo viability, 72 h; at 44.8 µM (top of the series) unless noted
Outline: as §2
Also: nearly all actives have a fitted effect of over 60% in size.

Question: Which results are given for `COC(=O)[C@@]12C(=O)C(C)C(=O)[C@]1(C)C(C)=C[C@H]1[C@]3(C=O)CC[C@H](OC(C)=O)C(C)(C)[C@H]3CC[C@@]12C` (stereo not given in full)?
Answer: max response [1]: 3.28%; outcome [2]: inactive [at 17.4 µM]; outcome [3]: inactive [at 17.4 µM]; outcome [4]: inactive [at 17.4 µM]

Question: For `CCC1NC(=O)C2C(Cl)C(Cl)CN2C(=O)C(C(C)O)NC(=O)CC(c2ccccc2)NC(=O)C(CO)NC1=O` (stereo not given), which outcome [5] is on record?
Answer: inactive

Question: And the outcome [1]?
Answer: inactive

Question: What about the outcome [6] of the same molecule?
Answer: inactive [at 17.4 µM]

Question: What does the source list for `Cc1c(Cl)cccc1S(=O)(=O)Nc1nc(CC(=O)N2CCN(C)CC2)cs1`?
Answer: outcome [1]: inactive; outcome [3]: inactive; outcome [6]: inactive

Question: How did the max response [5] turn out when `COC(=O)N1CCN(C(=O)Cc2ccc(Cl)c(Cl)c2)[C@@H](CN2CCCC2)C1` was run?
Answer: -3.66%

Question: And the outcome [1]?
Answer: inactive

Question: What about the outcome [6] of the same molecule?
Answer: inactive

Question: For `COc1ccccc1CN[C@H]1C2CCN(CC2)[C@H]1C(c1ccccc1)c1ccccc1`, which outcome [1] is on record?
Answer: inactive

Question: What about the outcome [2] of the same molecule?
Answer: inactive

Question: And the outcome [3]?
Answer: inactive

Question: And the outcome [6]?
Answer: inactive

Question: How did the max response [5] turn out when `CC(=O)OC1CC(O)C(C)(C)C2CC(OC(C)=O)C3(C)C(CCC4(C)C(c5ccoc5)C(=O)C5OC543)C12C` (stereo not given) was run?
Answer: 4.61%

Question: And the outcome [1]?
Answer: inactive

Question: And the outcome [6]?
Answer: inactive [at 17.4 µM]

Question: `COc1cc(CCNCc2ccccc2O)c(OC)cc1C#N` was tested. Which max response [1] did it give?
Answer: 4.5%

Question: What about the outcome [2] of the same molecule?
Answer: inactive

Question: What about the outcome [3] of the same molecule?
Answer: inactive

Question: Which results are given for `Oc1ccc2c3c1O[C@H]1[C@H](N(CCCl)CCCl)CC[C@@]4(O)[C@@H](C2)N(CC2CC2)CC[C@]314`?
Answer: outcome [5]: inactive; outcome [1]: inactive; outcome [6]: inactive [at 9.27 µM]

Question: `CCCCCCn1c(=O)c(C(=O)Nc2ccc(C(=O)OCCC)cc2)c(O)c2ccccc21` was tested. Which max response [1] did it give?
Answer: 4.2%

Question: And the outcome [3]?
Answer: inactive [at 9.27 µM]

Question: What about the outcome [4] of the same molecule?
Answer: inactive [at 9.27 µM]

Question: Which max response [5] does the source give for `COC(=O)C1(C)CCC(=O)C2(C)c3c(O)cc(C(C)C)cc3C(O)C(OC(C)=O)C12` (stereo not given) here?
Answer: 0.842%

Question: What about the outcome [1] of the same molecule?
Answer: inactive

Question: What about the outcome [6] of the same molecule?
Answer: inactive [at 17.4 µM]

Question: For `CCOc1ccccc1-n1c(C(C)N2CCN(C(=O)COc3ccc(Cl)cc3)CC2)nc2ccccc2c1=O` (stereo not given), which Potency [1] is on record?
Answer: 1.03 µM (active) and 933 nM (active)

Question: For `Clc1ccc(N2C[C@H]3CC[C@@H](C2)N3)nn1`, which outcome [1] is on record?
Answer: inactive

Question: And the outcome [6]?
Answer: inactive

Question: Which results are given for `COC1C(O)C(OC2CCC3(C=O)C(CCC4C3CCC3(C)C(C5=CC(=O)OC5)CCC43O)C2)OC(C)C1OC1OC(CO)C(O)C(O)C1O` (stereo not given)?
Answer: Potency [5]: 485 nM (active); outcome [1]: inactive; outcome [6]: inactive [at 17.4 µM]

Question: With `CCN1CC2(COC)C3[C@@H](OC)C4C1C3(C1C[C@]3(O)[C@H](OC(=O)c5ccccc5)C1[C@]4(OC(C)=O)[C@@H](O)[C@@H]3OC)[C@H](OC)C[C@H]2O` (stereo not given in full) as the molecule, how does the outcome [5] read?
Answer: inactive

Question: And the outcome [1]?
Answer: inactive

Question: And the outcome [6]?
Answer: inactive

Question: `CC(C)(O)[C@H]1O[C@H]2CC[C@@]3(C)[C@@](O)(CC[C@H]4Cc5c([nH]c6ccccc56)[C@@]43C)C2=CC1=O` was tested. Which outcome [1] did it give?
Answer: inactive

Question: And the outcome [6]?
Answer: inactive [at 17.4 µM]

Question: For `COC1C(O)C(C)OC(OC2C(CO)O[C@@H](O[C@@H]3CC4CCC5C(CC[C@]6(C)[C@@H](C7=CC(=O)OC7)CC[C@]56O)[C@@]4(C)[C@H](O)C3)C(O)C2O)C1O` (stereo not given in full), which Potency [5] is on record?
Answer: 862 nM (active)

Question: What about the outcome [1] of the same molecule?
Answer: inactive

Question: And the outcome [6]?
Answer: inactive [at 17.4 µM]

Question: For `Cn1ncnc1COc1nn2c(-c3c(F)cccc3F)nnc2cc1C1CCC1`, which max response [1] is on record?
Answer: 2.04%

Question: And the outcome [2]?
Answer: inactive

Question: And the outcome [3]?
Answer: inactive

Question: And the outcome [4]?
Answer: inactive
